Results published in PubChem BioAssay (NCI).
The panel holds about 83,000 compounds, 20% with a hit somewhere; the sample as a whole holds those more often.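 Growth was measured after 48 h exposure to one concentration of compound in 96-well plates. Values under 10 count as active.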 A number with no mark means an inactive call. The source made the active and inactive calls.

Key:
Test in all cases: NCI-60 one-dose screen, 48 h (100 = growth as untreated, 0 = no growth, -100 = all killed)
Settings in all cases: 10 µM unless noted
HCT-15 colon = test system: HCT-15 colon
HT29 colon = test system: HT29 colon
SNB-75 CNS = test system: SNB-75 CNS
SNB-19 CNS = test system: SNB-19 CNS
PC-3 prostate = test system: PC-3 prostate
SK-MEL-5 melanoma = test system: SK-MEL-5 melanoma
UACC-62 melanoma = test system: UACC-62 melanoma
LOX IMVI melanoma = test system: LOX IMVI melanoma
SK-MEL-28 melanoma = test system: SK-MEL-28 melanoma
U251 CNS = test system: U251 CNS

SMILES | growth (HCT-15 colon) | growth (HT29 colon) | growth (SNB-75 CNS) | growth (SNB-19 CNS) | growth (PC-3 prostate) | growth (SK-MEL-5 melanoma) | growth (UACC-62 melanoma) | growth (LOX IMVI melanoma) | growth (SK-MEL-28 melanoma) | growth (U251 CNS)
CCN1C(=O)N(CC)C2SC(N/N=C/c3ccc(F)cc3)=NC21 (configuration not stated) | 14.9% | 3.77% (active) | 38.2% | 28.1% | 30.3% | 15.3% | 33.6% | 14.1% | 58.9% | 
O=C1Nc2cc(OC(F)(F)F)ccc2Oc2ccc(-c3ccnc(N4CCNCC4)c3)cc21 | -51.4% (active) | -72.7% (active) | -5.02% (active) | 27.2% | 13.8% | -85.3% (active) | -70.7% (active) | -85.8% (active) | -80.9% (active) | 
COc1ccc([C@H]2[C@H](O)C(=O)N2c2cc(OC)c(OC)c(OC)c2)cc1 | 9.24% (active) | -2.31% (active) | 49.6% | 29% | 13.9% | 0.112% (active) | 20.6% | 15.1% | 62.8% | 
CC1OC(O[C@@H]2[C@H](O)C(CO)OC(O[C@H]3COC(O[C@H]4CC[C@]5(C)[C@H]6CC[C@]78OC[C@@]9(CC[C@](C)(C=O)C[C@H]97)C(=O)C[C@@]8(C)[C@]6(C)CC[C@H]5C4(C)C)[C@@H](O)[C@@H]3O)[C@H]2OC2OC[C@@H](O)[C@@H](O)[C@@H]2O)[C@@H](O)[C@@H](O)[C@H]1O (some centres not stated) | 95.8% | 97.1% | 81.4% | 90.2% | 81.4% |  |  | 88.1% |  | 95.8%
CS(=O)(=O)c1nccc(-c2c(-c3ccc(F)c(OCCc4ccccc4)c3)nc3sccn23)n1 | 83.1% | 91.3% | 108% | 81.7% | 41.7% | 98% | 83.9% | 75.2% | 57.3% | 
CC1OC(O[C@@H]2C(O)C(CO)OC(O[C@H]3COC(O[C@H]4CC[C@]5(C)[C@H]6CC[C@]78OC[C@@]9(CC[C@](C)(C=O)C[C@H]97)[C@H](O)C[C@@]8(C)[C@]6(C)CC[C@H]5C4(C)C)[C@@H](OC4OC(CO)[C@@H](O)[C@@H](O)[C@@H]4O)[C@@H]3O)[C@H]2OC2OC[C@@H](O)[C@@H](O)[C@@H]2O)[C@@H](O)[C@@H](O)[C@H]1O (some centres not stated) | 83.7% | 6.44% (active) | -65.2% (active) | -49.2% (active) | -80.5% (active) |  |  | -5.38% (active) |  | -87.5% (active)
CCCCOc1ccc(S(=O)(=O)N2CCN(c3nccc(N4CCOCC4)n3)CC2)cc1 | 7.04% (active) | 13.5% |  | 71.4% | 41.3% | 46.8% | -7.93% (active) | -67.9% (active) | 21.1% | 27.2%
COc1cc(/C=N/n2cnc3oc(-c4ccccc4)cc3c2=N)cc(CN2CCN(C)CC2)c1O | 81.4% | 48.3% |  | 110% | 77.7% | 87.9% | 102% | 79% | 94.1% | 108%
O=C(CCCCCCN1CC(=O)N2[C@@H](c3ccc(Cl)c(F)c3)c3[nH]c4ccccc4c3C[C@H]2C1=O)NO | 98.6% | 89.3% |  | 86.6% | 63.8% | 86% | 48.7% | -79.9% (active) | 86.2% | 85.1%
Nc1ccc(-c2nnc(SCc3ccc(O)c4ncccc34)o2)cc1 | 10.2% | 8.36% (active) |  | 8.55% (active) | 0.0718% (active) | -20.5% (active) | -54.4% (active) | 0.185% (active) | 10.6% | -6.47% (active)
COc1ccc(-c2nc(SCC(C)C)nc(N/N=C\c3cccc([N+](=O)[O-])c3)c2C#N)cc1 | 46.3% | 49.9% | -11.2% (active) | 38.6% | 55.2% | 68.3% | 75.6% |  | 77.7% | 
CCNC(=NCCCN(C)C)N/C(N)=N/c1nc2ccccc2s1 | 77.4% | 69.9% |  | 90.1% | 80.3% | 93.4% | 97.6% | 73.5% | 93.1% | 79.3%
O=C1c2c(c3c4cccnc4[nH]c3c3ccc4ccccc4c23)C(=O)N1CCN1CCCCC1 | 45.5% | 44.8% | 53.8% | 41.1% | 59.5% | 48.1% | 49.6% |  | 97% | 
Oc1ccc(CSc2nnc(-c3ccc(Br)cc3)n2-c2ccccc2)c2cccnc12 | 15.7% | 89.6% |  | 17.8% | 29.5% | 12% | 0.404% (active) | 36.2% | 40.9% | 7.75% (active)
COc1cc2cc(Oc3ccc(NC(=O)Nc4cc(C(F)(F)F)cc(C(F)(F)F)c4)cc3)c(C)nc2cc1OCCN(C)C | 103% | 120% |  | 103% | 110% | 102% | 93.1% | 108% | 110% | 107%
O=C1[C@@H]2Cc3c([nH]c4ccccc34)[C@H](c3c(Cl)cccc3Cl)N2C(=O)CN1C1CCN(Cc2c(F)cccc2F)CC1 | 52.2% | 63.9% |  | 81.7% | 69.9% | 53.4% | 76.8% | -47.1% (active) | 75% | 73.5%
COc1ccc(OC)c([C@H]2c3[nH]c4ccccc4c3C[C@H]3C(=O)N(CCCCCCC(=O)NO)CC(=O)N23)c1 | 99.5% | 87.6% |  | 86.9% | 77.9% | 86.8% | 53.1% | 15% | 75.2% | 81.1%
O=C1[C@H]2Cc3c([nH]c4ccccc34)[C@@H](c3ccc(Cl)cc3)N2C(=O)CN1C1CCN(Cc2c(Cl)cccc2Cl)CC1 | 54.5% | 81.8% |  | 94.2% | 70.8% | 90.1% | 81.8% | -89% (active) | 103% | 91.2%
Nc1ccc(-c2nnc(SCc3ccc(O)c4ncccc34)n2-c2ccccc2)cc1 | 11.3% | 23.8% |  | 12.4% | 14.1% | -54.6% (active) | 11.9% | 14% | 34% | 8.88% (active)
NC(=S)N/N=C(/C=C/c1cn(-c2ccccc2)nc1-c1ccc(Cl)cc1)c1cc2ccccc2oc1=O | 19.9% | 36.1% |  | 47.6% | 28% | 30.4% | 49.6% | 36% | 73% | 35.4%
O=C(/C=C/c1cn(-c2ccccc2)nc1-c1ccc(Cl)cc1)c1cc2ccccc2oc1=O | 58.9% | 62.1% |  | 54.3% | 53.3% | 72% | 52.7% | 37.3% | 93% | 35.1%
NNC(=O)c1sc2nc(-c3cnccn3)cc(-c3cccs3)c2c1N | 89.9% | 106% |  | 88.2% | 90.1% | 97.2% | 93.7% | 83.2% | 101% | 90%
O=C(CCCCCCN1CC(=O)N2[C@@H](c3cccc(Cl)c3)c3[nH]c4ccccc4c3C[C@H]2C1=O)NO | 85.7% | 30.6% |  | 61.2% | 42.6% | 33.6% | 16% | -80.3% (active) | 40.2% | 44.9%
O=C(CCCCCCN1CC(=O)N2[C@@H](c3ccccc3)c3[nH]c4ccccc4c3C[C@H]2C1=O)NO | 91.4% | 41.9% |  | 67.1% | 59.6% | 41.7% | 18.8% | 30.8% | 47% | 51.7%
COc1cc(/C=N/n2cnc3oc(-c4ccccc4)cc3c2=N)cc(CN2CCCC2)c1O | -85.2% (active) | -48.2% (active) |  | 21.8% | -68.6% (active) | 91.5% | 96.7% | -88.5% (active) | 91.6% | -45.7% (active)
CCCC(=O)NC(c1cccnc1)c1cc(C(C)=O)c2cccnc2c1O (configuration not stated) | 19.6% | 26.9% |  | 29.5% | 39.2% | 0.739% (active) | 1.58% (active) | 27% | 34.1% | 23.3%
N/C(=N\c1nc2ccc([N+](=O)[O-])cc2s1)C(Cl)(Cl)Cl | 70.8% | 30.7% |  | 61.2% | 49.1% | 83.8% | 54.7% | 76% | 72.2% | 43.9%
